Screens (PubChem)
Shown is part of a subset that was picked to be rich in hits.
MITF inh – inhibitors of MITF, primary screen, MITF inhibitor project, cell-based, luminescence; TRPM1 promoter luciferase, 24 h; inhibition, % (concentration not given with the values); 0.28% of 37,000 active; in the data active = inhibition above about 85%; inconclusive = no clear call, values can overlap the other calls; inactive = below about 68%;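 note: human melanocyte line stably carrying TRPM1 promoter luciferase reporter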
NOMO-1 viab – NOMO-1 AML cell viability reduction, primary screen, STK33 inhibitor project, CellTiter-Glo luminescence; NOMO-1 AML viability, 72 h; 7.5% of 37,000 active; inhibition, % (test concentration not listed); in the data active = inhibition above about 80%; inconclusive = no clear call, values can overlap the other calls
STK33 kin inh – STK33 kinase inhibitors, primary screen, biochemical, luminescence, ADP-Glo, MBP substrate. inhibition, % at 12.5 µM. Serine/threonine-protein kinase 33 (Homo sapiens), Q9BYT3. 0.44% of 27,000 active; in the data active = inhibition above about 20%; inconclusive = no clear call, values can overlap the other calls
Target sequence (Q9BYT3 whole entry, looked up): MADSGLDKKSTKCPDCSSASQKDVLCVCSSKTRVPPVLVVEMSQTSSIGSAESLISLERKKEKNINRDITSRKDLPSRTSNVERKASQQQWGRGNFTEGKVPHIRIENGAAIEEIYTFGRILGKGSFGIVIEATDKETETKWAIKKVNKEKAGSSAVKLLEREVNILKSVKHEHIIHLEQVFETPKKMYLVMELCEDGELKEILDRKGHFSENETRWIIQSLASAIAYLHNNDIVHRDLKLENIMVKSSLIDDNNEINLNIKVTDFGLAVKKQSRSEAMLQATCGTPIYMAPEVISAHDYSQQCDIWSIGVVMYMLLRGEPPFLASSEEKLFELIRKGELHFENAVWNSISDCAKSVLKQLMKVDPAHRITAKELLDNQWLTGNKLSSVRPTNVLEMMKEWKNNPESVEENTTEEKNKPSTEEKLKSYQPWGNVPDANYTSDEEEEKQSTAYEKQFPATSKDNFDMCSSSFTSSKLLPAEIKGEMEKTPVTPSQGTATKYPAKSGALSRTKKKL
p53 PUMA act – mutant p53 pathway re-activators, primary screen, cell-based, SW480, luciferase, single point, HTS | SW480 PUMA-promoter luciferase, p53 mutant reactivation | activation, % at 9.98 µM | 1.5% of 28,000 active | AID 624151, 2012; in the data active = activation above about 52%; inconclusive = no clear call, values can overlap the other calls
Numbers without * were called inactive; ? = inconclusive; / = no result shown; ! = not confirmed by another sample.

SMILES	MITF inh	NOMO-1 viab	STK33 kin inh	p53 PUMA act
COc1ccc(C)cc1N(CC(=O)Nc1ccc(I)cc1C)S(C)(=O)=O	1	10	-2	-6
O=C(CSCCO)Nc1ccc(F)cc1	-3	5	?	3
CN(C)/C=C/C(=O)c1ccc2c(c1)CCO2	-27	110*	/	/
Cc1cccc(NC(c2ccccc2C)c2ccc3ccc(C)nc3c2O)n1 (configuration not stated)	60	121*	15	-15
COc1cccc(C(=O)Nc2sc3c(c2C(=O)NCc2cccnc2)CCCC3)c1	3	30	-2	9
COc1ccc(CN(C)C[C@H]2Oc3ccc(NC(=O)Nc4ccc(C(F)(F)F)cc4)cc3C(=O)N([C@H](C)CO)C[C@H]2C)cc1	-12	129*	/	-33
COc1ccc(CN(C)C[C@H]2Oc3ccc(NC(=O)Nc4ccc(C(F)(F)F)cc4)cc3C(=O)N([C@@H](C)CO)C[C@H]2C)cc1	-5	126*	/	-88
Cc1ccccc1S(=O)(=O)N1CCN(Cc2cccc(OCCO)c2)CC1	/	/	1	/
O=C(Nc1ccccc1C(=O)N1CCOCC1)c1ccc(CN2CCOCC2)cc1	3	-31	-2	6
C[C@@H]1CCOC(=O)C=CC=CC(=O)O[C@@H]2C[C@H]3O[C@@H]4C=C(C(=O)O)CC[C@]4(COC(=O)[C@H]1O)[C@]2(C)[C@]31CO1	65	121*	2	/
COC(=O)CNC(=O)c1cn(-c2ccccc2)nc1-c1ccc(OC)cc1	-8	113*	-2	-8
C[C@@H]1CN([C@@H](C)CO)C(=O)Cc2cc(NC(=O)Nc3ccc(C(F)(F)F)cc3)ccc2O[C@@H]1CN(C)Cc1ccc(C(=O)Nc2ccccc2N)cc1	21	127*	/	/
COc1ccc(S(=O)(=O)Nc2ccc3c(c2)CC(=O)N([C@H](C)CO)C[C@@H](C)[C@@H](CN(C)Cc2ccc(C(=O)Nc4ccccc4N)cc2)O3)cc1	-12	92*	/	/
CC(=O)OCOC(=O)CN(CC(=O)OCOC(C)=O)c1ccccc1OCCOc1ccccc1N(CC(=O)OCOC(C)=O)CC(=O)OCOC(C)=O	11	113*	0	-21
CCOc1ccccc1NC(=O)CSc1nc2ccccc2c(=O)n1-c1cccc(C(F)(F)F)c1	11	20	1	11
Cc1ccc(-c2cc(C(=O)NCc3cccnc3)c3cc(Br)ccc3n2)cc1	-56	38	2	67*
CC(Oc1cccc(Cl)c1)C(=O)NCc1ccco1 (configuration not stated)	/	/	-1	8
Cc1cc2c(c(=O)n1CCN1CCOCC1)C(c1cccc(F)c1)C(C#N)=C(N)O2 (configuration not stated)	0	-1	/	-20
C[C@@H]1CCCCO[C@@H](CN(C)Cc2ccc(C(F)(F)F)cc2)[C@@H](C)CN([C@H](C)CO)C(=O)c2cc(NC(=O)CCCCCC(=O)Nc3ccccc3N)ccc2O1	53	125*	/	/
C=CCN1C(=O)C(O)(CC(=O)c2ccc(OC)c([N+](=O)[O-])c2)c2ccccc21 (configuration not stated)	21	119*	2	3
COc1ccccc1C1=NN(C(=O)CCC(=O)O)C(c2ccco2)C1 (configuration not stated)	-7	11	-2	-7
CC(=O)Nc1cc2ccccc2oc1=O	-10	41	1	16
CC(NS(=O)(=O)c1ccccc1)C(=O)Nc1ccccc1Sc1ccccc1 (configuration not stated)	12	22	-5	-5
Brc1c(Br)c(Br)c2n[nH]nc2c1Br	1	32	20*	/
C=CCC1OC(=O)CCNC(=O)C(C)N(C)C(=O)C(C(C)C)N(C)C(=O)C(C(C)CC)NC(=O)C2CCCN2C1=O (configuration not stated)	-66	112*	-1	/
SMILES	MITF inh	NOMO-1 viab	STK33 kin inh	p53 PUMA act
O=C1/C(=C/c2ccc(N3CCOCC3)cc2)CCC1C1CCCC1 (configuration not stated)	/	/	/	65*
C[C@@H]1CN([C@H](C)CO)C(=O)c2cc(NC(=O)Nc3cccc4ccccc34)ccc2O[C@H]1CN(C)Cc1ccc(C(=O)Nc2ccccc2N)cc1	21	27	/	/
Cc1cc2ncc(-c3ccnc(SCc4c(Cl)cccc4Cl)n3)c(C)n2n1	-2	16	/	/
O=C(CN1C(=O)c2ccccc2S1(=O)=O)Nc1ccccc1Br	-36	35	-2	19
COc1ccc(C(OC(=O)c2ccccc2)c2nccc3ccccc23)cc1 (configuration not stated)	-14	105*	/	/
COc1ccc2c(=O)cc(-c3ccccc3OC)oc2c1	-42	-10	1	/
C[C@H](CO)N1C[C@H](C)[C@@H](CN(C)Cc2ccc(Cl)c(Cl)c2)Oc2ccc(NC(=O)Cc3cn(C)c4ccccc34)cc2C1=O	22	61	/	/
OC(CCN1CCCCC1)(c1ccccc1)C1CCCCC1 (configuration not stated)	0	12	-8	/
Cc1ccc(S(=O)(=O)Nc2cccc3c2O[C@@H](CN(C)Cc2ccc(Oc4ccccc4)cc2)[C@@H](C)CN([C@H](C)CO)C3=O)cc1	48	86*	/	/
COc1ccc([Si](C)(C)[C@H]2[C@H](CCn3cc(CCO)nn3)O[C@@]3(C(=O)N(Cc4ccc(N5CCC5=O)cc4)c4ccccc43)[C@@H]2C)cc1	/	/	19	/
COC(=O)C[C@H]1C(C)(C)[C@H](OC(C)=O)[C@]2(O)CC3=C4CC(=O)O[C@@H](c5ccoc5)[C@]4(C)CCC3[C@@]1(C)C2=O (some centres not stated)	-9	20	-2	/
CCc1cc(C(c2ccc(Cl)cc2)N2CCN(CCO)CC2)c(NC(=O)c2ccccc2)s1 (configuration not stated)	55	117*	/	/
CC(C)NC(=O)Nc1ccc2c(c1)C(=O)N([C@H](C)CO)C[C@H](C)[C@H](CN(C)Cc1ccc(C(=O)Nc3ccccc3N)cc1)OCCCC[C@@H](C)O2	-10	27	/	/
CC(=O)c1cccc(NC(=O)CSc2nc(C)cc(=O)[nH]2)c1	-32	-26	-3	-7
C[C@H]1CN([C@@H](C)CO)C(=O)Cc2cc(NC(=O)CCCCCC(=O)Nc3ccccc3N)ccc2O[C@H]1CN(C)Cc1ccc(-c2ccccc2)cc1	22	142*	/	/
C[C@H]1CN([C@@H](C)CO)C(=O)Cc2cc(NC(=O)Nc3ccc4c(c3)OCO4)ccc2O[C@H]1CN(C)S(=O)(=O)c1ccc(F)cc1	24	128*	/	/
CC(=O)OC1COC(OC2C(O)C(C)OC(OC3C(OC4CCC5(C)C(CCC6(C)C5CC=C5C7CC(C)(C)CCC7(C(=O)O)CCC56C)C4(C)CO)OCC(O)C3O)C2O)C(O)C1OC(C)=O (configuration not stated)	39	122*	-4	/
O=C(Cn1nnc2ccccc21)c1ccc(Oc2ccc([N+](=O)[O-])cc2)cc1	62	1	2	-6
CSc1ccccc1NC(=O)CSc1nnnn1-c1ccccc1C	17	18	3	4
C[C@@H]1CN([C@H](C)CO)C(=O)c2cccc(NC(=O)Nc3ccc(F)cc3)c2O[C@H]1CN(C)Cc1ccccc1	51	100*	/	/
